Source: PubChem BioAssay (National Center for Advancing Translational Sciences (NCATS))
MCF10A rereplic = inducers of DNA re-replication in MCF 10A breast cells | 350,000 compounds, 2.9% hits | MCF 10A DNA re-replication, Hoechst nuclear intensity, 48 h | Potency, µM (top dose mostly 46.1 µM), without a hit: at the top dose activity, positive = re-replication, usual class: activators; also: potency is read from the fitted curve at half-maximal effect; % of control where 0% means no effect; nearly all actives have a fitted effect of over 50% in size
S2 tox = viability counter-screen for ATXN expression inhibitors. S2 cells (HEK-293 line with an ATXN2-luciferase reporter) viability, CellTiter-Fluor protease fluorescence, 24 h. Potency, µM (doses to about 56.7 µM), most hits filed as cytotoxic. 400,000 compounds, 0.49% hits. AID 651635; also: potency is read from the fitted curve at half-maximal effect; nearly all actives have a fitted effect of over 40% in size
SW480 rerep = inducers of DNA re-replication in SW480 colon cancer cells; SW480 DNA re-replication, Hoechst DNA content imaging, 48 h; Potency, µM (titrated, usually from 46.1 µM), inactives show at the highest dose re-replication activation, usual class: activators; 340,000 compounds, 1.8% hits; also: potency is read from the fitted curve at half-maximal effect; % of control where 0% means no effect; nearly all actives have a fitted effect of over 55% in size
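Image-based DNA-content assay: after two days of treatment, nuclei were labelled with the DNA dye Hoechst and imaged, and hits were compounds raising the count of nuclei showing high fluorescence intensity.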
ATXN2 expr inh = inhibitors of ATXN2 expression | HEK-293 ATXN2-luciferase reporter, luminescence, 24 h | Potency, µM (titrated, usually from 57 µM), without a hit: top-dose activity change, negative = inhibition, usual class: inhibitors | 360,000 compounds, 0.72% hits | AID 1745845; also: potency is read from the fitted curve at half-maximal effect; % is scaled to controls: 0 for no effect and ±100 for the full control effect; nearly all actives have a fitted effect of over 55% in size
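ATXN2-luciferase reporter cells (luciferase flanked by upstream and downstream ATXN2 gene portions) were treated 24 h at 37 °C with compounds at up to 57 uM. SteadyGlo luminescence gave expression; GF-AFC fluorescence gave viability.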
PINK1 expr mod = PINK1 expression modulation. PINK1 immunofluorescence, high-content cytometry, 24 h. Potency, µM (titrated, usually from 76.6 µM), inactives show at the top dose activation (PINK1 increase), actives largely listed as activators. 410,000 compounds, 0.2% hits. AID 624263; active = well fitted activation curve with a large enough effect; inconclusive = small, poorly fitted or top-dose-only effect; cell line not stated here; also: potency is read from the fitted curve at half-maximal effect; % of control where 0% means no effect; nearly all actives have a fitted effect of over 65% in size
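Stable cell line, 250 cells/well, 12 h attachment; compounds pinned at 5 concentrations, 24 h; CCCP control. Fixed with nuclear dye, primary antibodies 12 h at 10 degrees C, secondary plus cell stain; laser-scanning cytometer read.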
IL1B secr inh = inhibitors of inflammasome signaling (IL-1 beta secretion) | THP-1 LPS/ATP IL-1B secretion, AlphaLISA, 16 h; hits give low values | activity change, % at 57.5 µM | 360,000 compounds, 4.7% hits | AID 743279; in the data active = activity change below about -50%; inconclusive = mostly about -30% to -49%; also: % is scaled to controls: 0 for no effect and ±100 for the full control effect
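THP-1 cells pretreated 1 hr with compounds (up to 57.5 uM final), then stimulated with LPS (250 ng/mL final) plus ATP (1.25 mM final); secreted IL-1B measured by AlphaLISA after 16 hr, decreased signal indicating inhibition.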
Numbers without * were called inactive; i = inactive; ? = inconclusive; / = no result shown; [ ] = another dose, or the depositor's remark. Hits are enriched below; roughly 7.1% of the tested compounds scored in any of these assays. Unless noted, calls follow the shape of the dose curve; as a rule, active = well fitted curve in the direction sought with a large enough effect; inconclusive = small, poorly fitted or top-dose-only effect, or another doubt; inactive = no such curve, though single readings can be large; an effect the other way counts as inactive or inconclusive.

SMILES	MCF10A rereplic	S2 tox	SW480 rerep	ATXN2 expr inh	PINK1 expr mod	IL1B secr inh
CSc1ccc(C2NC(=O)c3ccccc3N2)cc1 (configuration not stated)	16µM*	i	9.2µM*	30%	9%	35
CC(C)C[C@@H](CN1CCCC1CN1C(=S)NC[C@@H]1Cc1ccccc1)N1C[C@H](Cc2ccc(O)cc2)N(CC2CCCCC2)C1=S (some centres not stated)	/	?	/	-37%	19%	-21
O=C1N=C(N2CCCCC2)S/C1=C\c1ccncc1	8%	i	-1%[9.22 µM]	26%	1%	-52*
CCc1c(C)c(C#N)c2nc3ccccc3n2c1NCCCN(C)C	/	i	/	/	1%	-6
Cc1ccc(C)c(N2CCN(C(=O)c3ccc(NC(=O)c4nsc5ccccc45)cc3)CC2)c1	/	i	/	72%	1%	/
C/C(=N/NC(=O)c1ccc(Cl)s1)c1ccc(NC(=O)COc2ccc(Cl)cc2)cc1	?	?	?	?	3%	30
N#CC(c1ccccc1)c1ccc2c(C(F)(F)F)cc(C(F)(F)F)nc2n1 (configuration not stated)	?	?	-3%[9.22 µM]	?	?	-83*
CCOC(=O)C1CCCN(C(=O)c2ccc(NC(=O)c3nsc4ccccc34)cc2)C1 (configuration not stated)	/	i	/	42%	-1%	/
COc1ccc(C(=O)CN2C3=NCCCN3c3ccccc32)cc1OC	-1%	i	0.26µM*	-19%	-1%	-9
C/C(=N/NC(=O)c1nnn(-c2nonc2N)c1-c1ccccc1)c1ccc2c(c1)OCO2	-1%	i	-16%	-22%	-1%	-86*
Cc1cc(C)c(S(=O)(=O)Nc2ccc(-c3ccc(N4CCCCCC4)nn3)cc2)c(C)c1	/	?	/	29%	1%	/
CCOc1ccccc1NC(=O)Cn1nnc(C(=O)NCc2ccc(F)cc2)c1N	/	i	/	2%	4%	/
NS(=O)(=O)c1ccc(NC2=CC(=O)c3ccccc3C2=O)cc1	/	/	/	-16%	/	/
CCc1ccc(NC(=O)C2(c3ccccc3)CC2(Cl)Cl)cc1 (configuration not stated)	23µM*	i	?	-3%	3%	-30
CN(C)C(=O)CCc1ccc2c3c([nH]c2c1)[C@]1(CCC2CCCC2)[C@@H](C(=O)N2CCOCC2)C[C@H](CC(=O)NCc2cccc(C(F)(F)F)c2)C(=O)N1CC3	?	/	7%	?	4%	-56*
Cc1ccc(C2=NN(C(=O)CSc3nccn3C)C(c3ccco3)C2)cc1 (configuration not stated)	?	i	12µM*	-10%	0%	?
COc1cc(OC)c2c(-c3ccccc3)cc(=O)oc2c1C(CCN1CCOCC1)c1ccc(N(C)C)cc1 (configuration not stated)	14%	?	?	-12%	6%	0
CCCOc1ccc(C(=O)Nc2ccc(CN3CCOCC3)cc2)cc1	?	i	-2%	-9%	0%	-21
Oc1ccc2cc(Br)ccc2c1CN1CCCC1	?	?	7%	-11%	0%	-58*
Cc1ncc([N+](=O)[O-])n1C	/	i	/	1%	/	/
COc1ccc(N2CCN(C(=O)c3nn(-c4ccc(C)cc4)c(=O)n(C)c3=O)CC2)cc1	/	i	/	-9%	-1%	/
C(=NNc1ccc2ccccc2n1)c1ccccn1	/	2µM*	/	-78%	22%	53
CCOc1ccc(Cl)cc1-c1cc(C(=O)Nc2ccc(F)cc2)[nH]n1	/	?	/	?	24%	-21
CCOC(=O)[C@]12CCC=C1N(Cc1ccc3c(c1)OCO3)C(=O)[C@H](CC(=O)NCc1cccc3ccccc13)C2	/	?	/	-17%	0%	-60*
Cc1c(C(=O)NC2CCCC2)sc2ncnc(NCCN(C)C)c12	/	i	/	/	-1%	/
COc1cc2c(C(=O)N3CCN(c4ccc(F)cc4)CC3)cn(CC(C)C)c(=O)c2cc1OC	/	i	/	-3%	3%	/
N=c1c(C(=O)NCc2ccc3c(c2)OCO3)cc2c(=O)n3ccccc3nc2n1CC1CCCO1 (configuration not stated)	?	i	23µM*	-7%	3%	1
CCn1nnnc1NCc1ccc(SC)cc1	6%	i	?	1%	4%	-77*
